{
  "source": "PubChem BioAssay (NCI)",
  "note": "Compounds without any hit were thinned out: in the full panel of roughly 83,000, 20% have a hit.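 Testing used 96-well plates and a 48-hour single-concentration exposure. Example: -40 means 40% of the starting cells died.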 A number with no mark means an inactive call. The source made the active and inactive calls. How the source made its calls: active means growth percent below 10; inactive means the rest.",
  "data": [
    {"system": "SNB-19 CNS", "assay": "NCI-60 one-dose screen, 48 h (100 = growth as untreated, 0 = no growth, -100 = all killed)", "conditions": "10 µM", "values": [
      {"smiles": "Nc1ccc2c(c1)Cc1cc(N)c(Br)cc1-2", "growth": "114%"},
      {"smiles": "Cc1ccc(Nc2nnc(-c3cc(-c4ccncc4)n(-c4ccccc4)n3)s2)cc1", "growth": "89.7%"},
      {"smiles": "O=C(N/N=C\\c1cc(Cl)ccc1[N+](=O)[O-])c1ccco1", "growth": "102%"},
      {"smiles": "COc1ccc2c(c1)sc1nc(-c3ccccc3)c(-c3ccsc3)n12", "growth": "40.8%"},
      {"smiles": "O=C(N/N=C/c1ccccc1O)C(O)(c1ccccc1)c1ccccc1", "growth": "66%"},
      {"smiles": "CCCCCCCCCCCCC1C/C=C\\CCCC(=O)O1", "note": "(configuration not stated)", "growth": "110%"},
      {"smiles": "O=C(Nc1cccc(Br)c1)c1cc(=O)[nH]c2ccccc12", "growth": "97.9%"},
      {"smiles": "CC(C)=CCc1ccc(O)c(=O)cc1C(C)C", "growth": "41%"},
      {"smiles": "Cc1occc1-c1nnc(SCC(=O)c2ccc(NC(=O)CC(C)C)cc2)o1", "growth": "95.8%"},
      {"smiles": "CC(C)=NNc1ncnc2c1ncn2C1OC(CO)C(O)C1O", "note": "(configuration not stated)", "growth": "42.5%"},
      {"smiles": "CCCCCCCCCCCCCC[n+]1ccc(C(N)=O)cc1", "growth": "-58.5% (active)"},
      {"smiles": "COc1ccc(Cl)cc1C(=O)Nc1nc2ccc(Cl)cc2s1", "growth": "103%"},
      {"smiles": "O=C(CSSCC(=O)c1ccc(Cl)cc1)c1ccc(Cl)cc1", "growth": "52.8%"},
      {"smiles": "O=[P@@]1(c2ccccc2)O[C@H](COCc2ccccc2)[C@@H](OCc2ccccc2)[C@H](OCc2ccccc2)[C@H]1O", "growth": "55.3%"},
      {"smiles": "Nc1ncn([C@@H]2O[C@H](CO)[C@@H](O)[C@H]2O)c(=O)n1", "growth": "46.6%"},
      {"smiles": "CCCCOC(=O)Oc1ccc(C(=O)Oc2ccc(OCC)cc2)cc1", "growth": "102%"},
      {"smiles": "O=C1c2ccc3c4c(ccc(c24)C(=O)N1CCNCc1ccccc1)C(=O)N(CCNCc1ccccc1)C3=O", "growth": "8.03% (active)"},
      {"smiles": "CCn1cc(C(=O)O)c(=O)c2cnc(N3CCCC3)nc21", "growth": "105%"},
      {"smiles": "Cc1ccc(-c2nc(/C=C3/C(=O)N(C)c4ccc(F)cc43)c3ccccn23)cc1", "growth": "101%"},
      {"smiles": "COc1ccc(OC)c(/C=C/c2nc(SC)n(-c3ccc(Cl)cc3)n2)c1", "growth": "81.4%"},
      {"smiles": "COc1cccc(-c2cc(-c3cccc(NS(C)(=O)=O)c3)nc(N)c2C#N)c1O", "growth": "42.3%"},
      {"smiles": "CC1CN(Cc2ccccc2)C(=O)NC1=O", "note": "(configuration not stated)", "growth": "92%"},
      {"smiles": "Cc1cn(C2CCCCO2)c(=O)nc1NO", "note": "(configuration not stated)", "growth": "105%"}
    ]},
    {"system": "U251 CNS", "assay": "NCI-60 one-dose screen, 48 h (100 = growth as untreated, 0 = no growth, -100 = all killed)", "conditions": "10 µM", "values": [
      {"smiles": "CSc1cc(SC)ncn1", "growth": "108%"},
      {"smiles": "CCOC(=O)CNC(=O)CCCCSc1ncnc2nc[nH]c12", "growth": "106%"},
      {"smiles": "COc1ccc(OC)c(/C=C/c2nc(SCc3ccccc3)n(-c3ccc(Cl)cc3)n2)c1", "growth": "38.7%"},
      {"smiles": "c1ccc(C(NC2CC3CCC2C3)c2ccccc2)cc1", "note": "(configuration not stated)", "growth": "91.9%"},
      {"smiles": "CN1CCC2(CC1)NC(=O)c1c(c3ccc(Cl)c(Cl)c3n1C)C2C#N", "note": "(configuration not stated)", "growth": "90.6%"},
      {"smiles": "O=[N+]([O-])c1cccc(N=Cc2ccc3c(c2)OCO3)c1", "growth": "97.1%"},
      {"smiles": "Nc1cc2c(cc1Cl)-c1ccc([N+](=O)[O-])cc1/C2=N\\O", "growth": "67.7%"},
      {"smiles": "COc1ccc(OC)c2c1C(=O)CC2C", "note": "(configuration not stated)", "growth": "100%"},
      {"smiles": "N#CSCC1CC(O)(c2ccccc2)CC(c2ccc(Cl)cc2)O1", "note": "(configuration not stated)", "growth": "55.2%"},
      {"smiles": "CCOC(=O)C1CCc2c(ccc3ccccc23)N1CCC#N", "note": "(configuration not stated)", "growth": "89.7%"},
      {"smiles": "Fc1ccc(-c2nnc(-c3c(-c4ccc(F)cc4)nc4ccccn34)o2)cc1", "growth": "81.2%"},
      {"smiles": "O=C1/C(=C/c2ccc(Cl)cc2)SC(=Nc2ccc(Cl)cc2)N1Cc1nc2ccccc2[nH]1", "growth": "76.2%"},
      {"smiles": "CO/N=C(/C(=O)NC1C(=O)N2C(C(=O)O)=C(COC(N)=O)CSC12)c1ccco1", "note": "(configuration not stated)", "growth": "107%"},
      {"smiles": "COc1ccc(C2CC(c3ccc(N(C)C)cc3)=NN2c2ccc(S(N)(=O)=O)cc2)cc1", "note": "(configuration not stated)", "growth": "26.6%"},
      {"smiles": "CN(C)CCNC(=O)c1cccn2c(=O)c3cc4ccccc4cc3nc12", "growth": "-11.1% (active)"},
      {"smiles": "Oc1[nH]c2ccc(Cl)cc2c1/C=c1/ccc2c(c1)N=C(c1cccs1)N=2", "growth": "61.3%"},
      {"smiles": "Nc1ccc2c(c1)Cc1cc(N)c(Br)cc1-2", "growth": "108%"},
      {"smiles": "Cc1ccc(Nc2nnc(-c3cc(-c4ccncc4)n(-c4ccccc4)n3)s2)cc1", "growth": "65.6%"},
      {"smiles": "O=C(N/N=C\\c1cc(Cl)ccc1[N+](=O)[O-])c1ccco1", "growth": "97.4%"},
      {"smiles": "COc1ccc2c(c1)sc1nc(-c3ccccc3)c(-c3ccsc3)n12", "growth": "26.9%"},
      {"smiles": "O=C(N/N=C/c1ccccc1O)C(O)(c1ccccc1)c1ccccc1", "growth": "45.9%"},
      {"smiles": "CCCCCCCCCCCCC1C/C=C\\CCCC(=O)O1", "note": "(configuration not stated)", "growth": "109%"},
      {"smiles": "O=C(Nc1cccc(Br)c1)c1cc(=O)[nH]c2ccccc12", "growth": "91.5%"},
      {"smiles": "CC(C)=CCc1ccc(O)c(=O)cc1C(C)C", "growth": "15.5%"},
      {"smiles": "Cc1occc1-c1nnc(SCC(=O)c2ccc(NC(=O)CC(C)C)cc2)o1", "growth": "105%"},
      {"smiles": "CC(C)=NNc1ncnc2c1ncn2C1OC(CO)C(O)C1O", "note": "(configuration not stated)", "growth": "29.1%"},
      {"smiles": "CCCCCCCCCCCCCC[n+]1ccc(C(N)=O)cc1", "growth": "-100% (active)"},
      {"smiles": "COc1ccc(Cl)cc1C(=O)Nc1nc2ccc(Cl)cc2s1", "growth": "87.3%"},
      {"smiles": "O=C(CSSCC(=O)c1ccc(Cl)cc1)c1ccc(Cl)cc1", "growth": "53.7%"},
      {"smiles": "O=[P@@]1(c2ccccc2)O[C@H](COCc2ccccc2)[C@@H](OCc2ccccc2)[C@H](OCc2ccccc2)[C@H]1O", "growth": "39.4%"},
      {"smiles": "Nc1ncn([C@@H]2O[C@H](CO)[C@@H](O)[C@H]2O)c(=O)n1", "growth": "19.6%"},
      {"smiles": "CCCCOC(=O)Oc1ccc(C(=O)Oc2ccc(OCC)cc2)cc1", "growth": "88.9%"},
      {"smiles": "O=C1c2ccc3c4c(ccc(c24)C(=O)N1CCNCc1ccccc1)C(=O)N(CCNCc1ccccc1)C3=O", "growth": "-46.3% (active)"},
      {"smiles": "CCn1cc(C(=O)O)c(=O)c2cnc(N3CCCC3)nc21", "growth": "103%"},
      {"smiles": "Cc1ccc(-c2nc(/C=C3/C(=O)N(C)c4ccc(F)cc43)c3ccccn23)cc1", "growth": "80.8%"},
      {"smiles": "COc1ccc(OC)c(/C=C/c2nc(SC)n(-c3ccc(Cl)cc3)n2)c1", "growth": "78.1%"},
      {"smiles": "COc1cccc(-c2cc(-c3cccc(NS(C)(=O)=O)c3)nc(N)c2C#N)c1O", "growth": "30.9%"},
      {"smiles": "CC1CN(Cc2ccccc2)C(=O)NC1=O", "note": "(configuration not stated)", "growth": "108%"},
      {"smiles": "Cc1cn(C2CCCCO2)c(=O)nc1NO", "note": "(configuration not stated)", "growth": "112%"}
    ]}
  ]
}
